Screening results as filed in PubChem BioAssay.
T cruzi growth-1 = T. cruzi intracellular proliferation inhibitors, primary screen, cell-based, beta-gal Tulahuen parasites, NIH3T3 host, luminescence | T. cruzi beta-gal in NIH3T3, GalScreen luminescence, 90 h | AID 624255, 2012 | actives 5.9% (n = 77,000) | inhibition, % at 8.34 µM;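 active = mean inhibition above about 93%, with at least 55% of replicates each passing it, limit read from the data, passing the limit was not always enough; inconclusive = only one of those two conditions holds; inactive = neither condition holds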
C diff growth = C. difficile growth inhibitors, primary screen, HTS. Clostridium difficile clinical isolate growth, OD600, 24 h; active compounds read low. growth activity, negative = inhibition, % at 16 µg/mL (by protocol). actives 0.25% (n = 86,000). AID 1259249, 2017;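 active = mean growth activity at or below -80% and every replicate also at or below -80%; inconclusive = mean at or below -80% but some replicate above -80%; inactive = mean growth activity above -80%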
T cruzi growth-2 = T. cruzi intracellular proliferation inhibitors, confirmation, cell-based, NIH3T3 host, beta-gal parasite, luminescence, cherry-pick; T. cruzi beta-gal in NIH3T3, GalScreen luminescence, 90 h; inhibition, % at 8.35 µM; shares compounds with T cruzi growth-1; actives 72% (n = 5,600); AID 651739, 2012;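 active = mean replicate inhibition above about 95% and at least 55% of replicates individually reaching it, limit read from the data; inconclusive = only one of the two criteria is met; inactive = neither criterion is met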
T cruzi growth-3 = inhibitors of intracellular T. cruzi replication, confirmation, NIH3T3 host cells, beta-gal parasites, cherry-pick, set 2; inhibition, % at 2.09 µM; actives 21% (n = 5,600); shares compounds with T cruzi growth-1; T. cruzi beta-gal in NIH3T3, GalScreen luminescence, 90 h;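 active = mean inhibition above about 95%, with at least 55% of replicates also reaching it, limit read from the data; inconclusive = meets just one of the two conditions; inactive = meets neither condition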
NIH3T3 tox = cytotoxicity in mouse NIH/3T3 fibroblasts, confirmation, cytotoxicity control for T. cruzi proliferation inhibitor project, cell-based, cherry-pick, single point. NIH/3T3 viability, CellTiter-Glo ATP luminescence, 90 h. shares compounds with T cruzi growth-1. AID 651742, 2012. actives 14% (n = 5,600). cytotoxicity (signal decrease), % at 8.35 µM;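 active = mean signal decrease across replicates above about 35% based on untreated-well scatter, with enough replicates individually passing, limit read from the data; inconclusive = no rule stated though some were filed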
3T3 cytotox 2 = NIH/3T3 fibroblast cytotoxicity, confirmation, cytotoxicity control, cell-based, cherry-pick, single point, set 2 | shares compounds with T cruzi growth-1 | NIH/3T3 viability, CellTiter-Glo ATP luminescence, 90 h | inhibition, % at 24.9 µM | actives 56% (n = 5,600) | AID 651744, 2012;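 active = mean loss of cell viability signal at or above a set limit, and enough replicates individually reaching it; inconclusive = meets only the mean limit or only the replicate share; inactive = meets neither condition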
Each line names hits and unclear results; the compound was inactive in the other large screens (follow-up assays come after a bar, where shown). This excerpt belongs to a sample that is enriched for hits.

COc1ccc(NC(=O)Nc2ccc3c(c2)C(=O)N([C@H](C)CO)C[C@H](C)[C@@H](CN(C)CC2CCCCC2)OCCCC[C@H](C)O3)cc1	T cruzi growth-1 96 | T cruzi growth-2 105 | T cruzi growth-3 112 | NIH3T3 tox inactive | 3T3 cytotox 2 105
O=C(C1CCC1)N1CC[C@@H]2[C@H](CO)Nc3ccc(C#Cc4ccc(F)cc4)cc3[C@@H]21	none (no result: T cruzi growth-1)
C[C@@H]1CN([C@H](C)CO)C(=O)c2cc(NC(=O)Nc3ccccc3)ccc2O[C@@H](C)CCCCO[C@H]1CN(C)Cc1ccc2c(c1)OCO2	none
C[C@H](CO)N1C[C@H](C)[C@H](CN(C)S(=O)(=O)c2ccc(Cl)cc2)OCc2cnnn2CCCC1=O	T cruzi growth-1 inconclusive | T cruzi growth-2 inactive | T cruzi growth-3 inactive | NIH3T3 tox inactive | 3T3 cytotox 2 inactive
C[C@@H]1CN([C@@H](C)CO)S(=O)(=O)c2ccc(C#C[C@@H](C)O)cc2O[C@H]1CN(C)Cc1ccncc1	T cruzi growth-1 102.3 | T cruzi growth-2 100.9 | T cruzi growth-3 inactive | NIH3T3 tox inactive | 3T3 cytotox 2 27.1
CCNC(=O)C[C@@H]1C=C[C@H](NS(=O)(=O)c2ccc(F)cc2)[C@@H](CO)O1	none (no result: C diff growth)
C[C@@H]1CCCCO[C@H](CN(C)C(=O)Nc2ccc(F)cc2)[C@@H](C)CN([C@@H](C)CO)C(=O)c2cc(NC(=O)Cc3ccccc3)ccc2O1	none
C[C@H]1CN([C@@H](C)CO)C(=O)c2ccccc2-c2ccccc2CO[C@H]1CN(C)S(=O)(=O)c1ccc(F)cc1	none (no result: C diff growth)
O=C(CN1CCOCC1)N1CCCCN2[C@@H](CO)[C@H](c3ccc(-c4ccccc4F)cc3)[C@@H]2C1	T cruzi growth-1 inconclusive | T cruzi growth-2 inactive | T cruzi growth-3 inactive | NIH3T3 tox inactive | 3T3 cytotox 2 inactive
C[C@@H]1CCCCO[C@H](CN(C)C(=O)Nc2cccc3ccccc23)[C@H](C)CN([C@H](C)CO)C(=O)c2cc(NS(=O)(=O)c3ccc(F)cc3)ccc2O1	T cruzi growth-1 105 | T cruzi growth-2 106 | T cruzi growth-3 inactive | NIH3T3 tox inactive | 3T3 cytotox 2 inactive
C[C@@H]1CCCCO[C@H](CN(C)C(=O)C2CCCCC2)[C@@H](C)CN([C@@H](C)CO)C(=O)c2cc(NC(=O)Nc3cccc4ccccc34)ccc2O1	T cruzi growth-1 inconclusive | T cruzi growth-2 102.5 | T cruzi growth-3 102.0 | NIH3T3 tox inactive | 3T3 cytotox 2 inactive
O=C(C1CCOCC1)N1CC[C@@H]2[C@@H](CO)Nc3ccc(-c4cccc(F)c4)cc3[C@@H]21	none
O=C(Nc1cc(F)ccc1F)N1CCCCN2[C@H](C1)[C@@H](c1ccc(-c3ccncc3)cc1)[C@@H]2CO	none
COc1ccc(-c2ccc3c(c2)O[C@H](CN(C)C(=O)Nc2ccccc2F)[C@H](C)CN([C@H](C)CO)S3(=O)=O)cc1	none
COc1ccccc1-c1ccc2c(c1)O[C@@H](CN(C)S(=O)(=O)c1ccc(F)cc1)[C@@H](C)CN([C@H](C)CO)S2(=O)=O	T cruzi growth-1 106 | T cruzi growth-2 99 | T cruzi growth-3 inactive | NIH3T3 tox inconclusive | 3T3 cytotox 2 64
C[C@H](CO)N1C[C@H](C)[C@H](CN(C)Cc2ccc(C(F)(F)F)cc2)OCCCC[C@H](C)Oc2ccc(N(C)C)cc2C1=O	none
CC(C)NC(=O)Nc1ccc2c(c1)CC(=O)N([C@H](C)CO)C[C@H](C)[C@H](CN(C)S(=O)(=O)c1ccc(Cl)cc1)O2	T cruzi growth-1 102 | T cruzi growth-2 inactive | T cruzi growth-3 inactive | NIH3T3 tox inactive | 3T3 cytotox 2 inactive
COc1ccccc1-c1ccc2c(c1)O[C@@H](CN(C)S(=O)(=O)c1ccc(C)cc1)[C@H](C)CN([C@@H](C)CO)S2(=O)=O	T cruzi growth-1 126 | T cruzi growth-2 100 | T cruzi growth-3 inactive | NIH3T3 tox inactive | 3T3 cytotox 2 46
C/C=C/c1ccc2c(c1)[C@H]1[C@H](CCN1S(=O)(=O)c1cccc(F)c1)[C@@H](CO)N2	none (no result: T cruzi growth-1)
C[C@H]1CN([C@@H](C)CO)C(=O)c2cccc(NC(=O)c3ccncc3)c2O[C@@H]1CN(C)Cc1ccc(Cl)c(Cl)c1	none
CC(C)NC(=O)N(C)C[C@H]1Oc2ccc(NS(=O)(=O)c3ccc(Cl)cc3)cc2CC(=O)N([C@H](C)CO)C[C@@H]1C	none
O=C(Nc1ccc(F)cc1)N1C[C@H]2[C@@H](c3ccccc31)[C@H](CO)N2C(=O)Cc1ccncc1	none
C[C@@H]1CCCCO[C@H](CN(C)Cc2ccc(C(F)(F)F)cc2)[C@@H](C)CN([C@H](C)CO)C(=O)c2cc(N(C)C)ccc2O1	T cruzi growth-1 inconclusive | T cruzi growth-2 112.4 | T cruzi growth-3 inactive | NIH3T3 tox inactive | 3T3 cytotox 2 inconclusive
C[C@@H]1CN([C@@H](C)CO)S(=O)(=O)c2ccc(-c3ccc(F)cc3)cc2O[C@H]1CN(C)C(=O)C1CCC1	none (no result: C diff growth)
C[C@@H]1CN([C@@H](C)CO)S(=O)(=O)c2ccc(C#CC3CCCC3)cc2O[C@@H]1CN(C)Cc1cccnc1	T cruzi growth-1 102.8 | T cruzi growth-2 101.0 | T cruzi growth-3 inconclusive | NIH3T3 tox 60.0 | 3T3 cytotox 2 106.1
C[C@@H]1CN([C@H](C)CO)C(=O)c2cc(C#Cc3ccccc3)cnc2O[C@@H]1CN(C)S(=O)(=O)c1ccccc1F	none
C/C=C/c1cnc2c(c1)C(=O)N([C@H](C)CO)C[C@@H](C)[C@H](CN(C)Cc1cncnc1)O2	none (no result: T cruzi growth-1)
Cc1noc(C)c1NC(=O)N(C)C[C@@H]1Oc2ccc(NC(=O)C3CCCCC3)cc2C(=O)N([C@H](C)CO)C[C@H]1C	none
C[C@@H]1CCCCO[C@H](CN(C)C(=O)Cc2ccccc2)[C@@H](C)CN([C@@H](C)CO)C(=O)c2cc(NS(=O)(=O)c3ccc(Cl)cc3)ccc2O1	none
C[C@@H]1CN([C@@H](C)CO)C(=O)c2cccc(NC(=O)C3CC3)c2O[C@H]1CN(C)C(=O)Nc1ccc(F)cc1	T cruzi growth-1 108 | T cruzi growth-2 96 | T cruzi growth-3 inactive | NIH3T3 tox inactive | 3T3 cytotox 2 inactive
O=C(C[C@H]1CC[C@H]2[C@@H](COC[C@@H](O)CN2C(=O)c2ccc(F)cc2)O1)NCc1cccc(F)c1	none (no result: C diff growth)
CCCC(=O)Nc1ccc2c(c1)C(=O)N(C)[C@@H]1CC[C@H](CC(=O)OC)O[C@@H]1CO2	none
COc1ccc(NC(=O)N2[C@@H]3CNC[C@H]2C3c2ccc(-c3ccccc3C)cc2)cc1 (stereo not given in full)	none (no result: T cruzi growth-1)
O=C(C[C@@H]1C=C[C@H](NC(=O)NC2CCCCC2)[C@H](CO)O1)NCc1ccc(F)cc1	none (no result: T cruzi growth-1)
